# Measurements reported in the supplement of paper PMC8253809.
# Experiments:
# Assay in all cases: growth inhibition (% activity, log2 RLU normalised to DMSO / staurosporine); higher = more growth inhibition
# Conditions in all cases: 33 µM
# [1] = test system: DIPGX29 (H3.3 K27M diffuse intrinsic pontine glioma line)
# Procedure, shortened: (§1)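 On Geltrex-coated 384-well plates, pHGG cell lines and H9-derived neural stem cells were grown with approved drugs pinned in at a single final concentration of about 33 μM, in triplicate, for 7 days at 37 °C, 5% CO2. Per-plate normalisation of log2-transformed CellTiter-Glo luminescence to % activity between solvent and positive control wells followed. Each growth-inhibition value is the median over the replicates.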
# [2] = test system: DIPGX37 (H3.3 K27M diffuse intrinsic pontine glioma line)
# Procedure, shortened: as §1
# [3] = test system: DIPGX7 (H3.3 K27M diffuse intrinsic pontine glioma line)
# Procedure, shortened: as §1
# [4] = test system: DIPGX9 (diffuse intrinsic pontine glioma line)
# Procedure, shortened: as §1
# [5] = test system: HGGX39 (paediatric high-grade glioma line)
# Procedure, shortened: as §1
# [6] = test system: HGGX6 (H3.3 G34R paediatric high-grade glioma line)
# Procedure, shortened: as §1
# [7] = test system: HNSC
# Procedure, shortened: as §1
# [8] = test system: SUDIPGIV (diffuse intrinsic pontine glioma line)
# Procedure, shortened: as §1
# [9] = test system: SUDIPGVI (diffuse intrinsic pontine glioma line)
# Procedure, shortened: as §1
# [10] = test system: SUDIPGXIII (diffuse intrinsic pontine glioma line)
# Procedure, shortened: as §1
Compound,growth inhibition [1] [%],growth inhibition [2] [%],growth inhibition [3] [%],growth inhibition [4] [%],growth inhibition [5] [%],growth inhibition [6] [%],growth inhibition [7] [%],growth inhibition [8] [%],growth inhibition [9] [%],growth inhibition [10] [%]
COc1cc(C(=O)NS(=O)(=O)c2ccccc2C)ccc1Cc1cn(C)c2ccc(NC(=O)OC3CCCC3)cc12,-0.736,1.77,0.79,-1.19,1.49,-2.28,-0.546,-0.0974,1.76,0.405
COc1cnc(NS(=O)(=O)c2ccc(N)cc2)nc1,-0.629,0.775,-0.856,0.181,-0.248,0.442,0.00282,-1.59,0.403,1.01
CCOC(CN1CCN(CC(C)C(=O)c2ccccc2)CC1)c1ccccc1 (stereo not given),-0.933,-1.59,-1.24,-0.121,2.63,1.64,-3.21,-1.87,-0.901,13.1
CC(=O)N[C@H]1[C@H]([C@H](O)[C@H](O)CO)OC(C(=O)O)=C[C@@H]1NC(=N)N,1.23,2.89,2.14,1.62,1.17,-2.7,7.75,1.46,2.82,2.15
OCCOCCN1CCN(C(c2ccccc2)c2ccc(Cl)cc2)CC1 (stereo not given),3.87,0.602,4.59,0.403,2.86,3.73,4.05,1.02,-1.15,1.1
CC(C)c1nc(CN(C)C(=O)N[C@H](C(=O)N[C@@H](Cc2ccccc2)C[C@H](O)[C@H](Cc2ccccc2)NC(=O)OCc2cncs2)C(C)C)cs1,1.73,2.67,2.88,1.93,5.32,2.08,5.1,-1.31,-0.349,-0.136
C[C@]12C=CC(=O)C=C1CC[C@@H]1[C@@H]2C(=O)C[C@@]2(C)[C@H]1CC[C@]2(O)C(=O)CO,-2.83,-1.18,-0.368,-2.35,-1.89,-3.12,-4.28,-3.78,-6.66,1.72
CCC(NC(C)C)C(O)c1ccc(O)c(O)c1 (stereo not given),2.91,3.09,1.03,1.97,2.82,5.22,3.15,1.08,5.58,1.21
OC(CCN1CCCCC1)(c1ccccc1)C1CC2C=CC1C2 (stereo not given),-0.000402,-2.1,1.09,-1.44,-1.06,-1.38,0.31,-2.82,-4.33,1
N=C(N)c1ccc2cc(OC(=O)c3ccc(N=C(N)N)cc3)ccc2c1,-0.193,-3.07,-0.0416,-0.893,-0.167,1.06,2.26,1.8,0.556,-0.295
Cc1ccnc2c1NC(=O)c1cccnc1N2C1CC1,0.291,2.43,0.516,-1.16,0.921,-1.94,2,1.95,0.484,0.637
CC1=NN(c2ccccc2)C(=O)C1,-3.36,-1.06,-0.361,-0.407,-0.249,-3.17,-4.84,1.69,-1.55,-0.303
C[C@@H](O[C@H]1OCCN(Cc2n[nH]c(=O)[nH]2)[C@H]1c1ccc(F)cc1)c1cc(C(F)(F)F)cc(C(F)(F)F)c1,8.42,0.0612,5.7,4.43,12.5,7.33,8.95,13.5,5.21,10.1
C[C@@H](O)[C@H]1C(=O)N2C(C(=O)O)=C(S[C@@H]3CN[C@H](CNS(N)(=O)=O)C3)[C@H](C)[C@H]12,0.9,-1.74,3.79,-0.371,-0.0496,-2.09,28.8,-1.38,-5.58,-1.69
COC(=O)CCc1ccc(OCC(O)CNC(C)C)cc1 (stereo not given),0.107,1.63,0.0919,0.526,0.823,1.03,-0.617,-1.21,1.48,0.0941
CC[C@H](C)C(=O)O[C@H]1CCC=C2C=C[C@H](C)[C@H](CC[C@@H]3C[C@@H](O)CC(=O)O3)[C@H]21,3.29,-2.48,9.34,3.1,21.1,12.9,47.3,15.3,-4.05,28.8
O=c1oc2cc(O)ccc2s1,1.14,3.19,6.79,1.73,8.04,3.75,2.15,1.11,5.42,28.9
CC(=O)O[C@]1(C(C)=O)CC[C@H]2[C@@H]3C[C@H](C)C4=CC(=O)CC[C@]4(C)[C@H]3CC[C@@]21C,-3.25,0.463,-0.594,-0.287,-4.12,-0.715,31.3,-4.85,-6.53,4.79
CC(C)c1c(C(=O)Nc2ccccc2)c(-c2ccccc2)c(-c2ccc(F)cc2)n1CC[C@@H](O)C[C@@H](O)CC(=O)O,16.8,-10,21.8,7.54,42.1,23,65.6,32.1,-0.629,39.2
CN(C)C(=O)C(CCN1CCC(O)(c2ccc(Cl)cc2)CC1)(c1ccccc1)c1ccccc1,11.2,3.96,9.47,0.4,13.9,9.1,81.6,7.8,3.43,9.15
COCCOC(=O)C1=C(C)NC(C)=C(C(=O)OC/C=C/c2ccccc2)C1c1cccc([N+](=O)[O-])c1 (stereo not given),2.85,2.42,5.44,5.34,5.91,4.61,5.17,6.24,3.03,0.864

Compound,growth inhibition [1] [%],growth inhibition [2] [%],growth inhibition [3] [%],growth inhibition [4] [%],growth inhibition [5] [%],growth inhibition [6] [%],growth inhibition [7] [%],growth inhibition [8] [%],growth inhibition [9] [%],growth inhibition [10] [%]
Nc1nc2[nH]cc(CCc3ccc(C(=O)N[C@@H](CCC(=O)O)C(=O)O)cc3)c2c(=O)[nH]1,1.3,1.02,2.83,0.403,-0.372,-2.22,-0.517,2.12,-1.22,1.32
CCCC(=O)OCOC(=O)C1=C(C)NC(C)=C(C(=O)OC)C1c1cccc(Cl)c1Cl (stereo not given),2.13,4.21,2.32,2.4,4.32,-0.314,31.7,2.85,3.35,-0.196
CC1(C)[C@@H](OC(=O)CCC(=O)O)CC[C@]2(C)[C@H]3C(=O)C=C4[C@@H]5C[C@@](C)(C(=O)O)CC[C@]5(C)CC[C@@]4(C)[C@]3(C)CC[C@@H]12,-0.0896,-1.93,-0.476,-0.36,1.22,-0.666,0.455,-0.927,2.1,0.0653
CN(C)C/C=C/C(=O)Nc1cc2c(Nc3ccc(F)c(Cl)c3)ncnc2cc1O[C@H]1CCOC1,21.1,8.76,29.6,14.3,11.5,47.5,59.4,10.9,-0.744,0.97
COc1cc(/C=C/C(=O)N2CCN(CC(=O)N3CCCC3)CC2)cc(OC)c1OC,-0.327,0.826,-0.108,-0.784,0.66,-2.67,17.5,0.556,-3.03,-1.16
CC(C)(C)CC(C)(C)c1ccc(OCCOCC[N+](C)(C)Cc2ccccc2)cc1,65.1,71.8,69,43.5,64.3,43.9,82.7,47.1,64.5,73.4
C[C@@H](Oc1cc(-c2cnn(C3CCNCC3)c2)cnc1N)c1c(Cl)ccc(F)c1Cl,26.5,7.08,9.03,10.8,16.1,13.5,54.5,6.53,17.5,1.64
Nc1nc(=O)[nH]cc1F,1.91,1.71,2.65,3.09,1.88,1.43,1.22,0.252,2.66,-3.23
O=C(Nc1ccc([N+](=O)[O-])cc1Cl)c1cc(Cl)ccc1O,43.9,-2.57,24.1,2.53,4.01,5.02,7.85,16.6,3.13,61.3
CCC(C)C1OC2(CCC1C)CC1CC(CC=C(C)C(OC3CC(OC)C(OC4CC(OC)C(O)C(C)O4)C(C)O3)C(C)C=CC=C3COC4C(O)C(C)=CC(C(=O)O1)C34O)O2 (stereo not given),3.13,0.396,1.82,2.33,3.17,15.6,27.4,0.217,3.51,47.6
CCOc1nc2cccc(C(=O)O)c2n1Cc1ccc(-c2ccccc2-c2nnn[nH]2)cc1,0.354,-0.496,0.489,-0.089,0.622,1.65,1.93,-0.153,0.98,-0.345
CCCCCCCCCCCCCCCC[N+](C)(C)C,27.4,41.6,34,22.2,48.6,23.6,59.5,36.8,57.8,18.1
c1ccc2c(c1)CCCC2C1=NCCN1 (stereo not given),1.99,2.84,1.62,2.1,2.48,2.7,8.78,3.45,2.93,0.717
CC[C@H]1OC(=O)C[C@@H](O)[C@H](C)[C@@H](O[C@@H]2O[C@H](C)[C@@H](O)[C@H](N(C)C)[C@H]2O)[C@@H](CCN2C[C@H](C)C[C@H](C)C2)C[C@@H](C)C(=O)/C=C/C(C)=C/[C@@H]1CO[C@@H]1O[C@H](C)[C@@H](O)[C@@H](OC)[C@H]1OC,-3.18,-1.96,-0.192,-2.36,-3.76,-3.98,3.6,-3.04,-5.87,1.2
O=NN(CCCl)C(=O)NC1CCCCC1,0.207,0.604,3.11,1.74,2.6,0.392,8.64,0.873,2.64,0.32
CN(Cc1ccc(C(C)(C)C)cc1)Cc1cccc2ccccc12,1.43,0.769,0.907,2.12,3.22,1.49,0.815,3.24,3.2,1.08
C[C@]12C=CC(=O)C=C1CC[C@@H]1[C@@H]2[C@@H](O)C[C@@]2(C)[C@H]1CC[C@]2(O)C(=O)CO,0.548,0.082,-0.697,2.79,1.22,-0.621,1.3,-0.906,1.51,0.983
Nc1nnc(-c2cccc(Cl)c2Cl)c(N)n1,-0.42,-0.569,-0.114,-0.0846,0.648,0.473,0.358,-1.97,0.284,0.73
CCN[C@H]1CN(CCCOC)S(=O)(=O)c2sc(S(N)(=O)=O)cc21,0.611,0.875,1.84,0.558,2.35,2.83,-0.529,-0.244,2.59,-0.696
CCC(=O)O[C@]1(C(=O)SCF)[C@H](C)C[C@H]2[C@@H]3C[C@H](F)C4=CC(=O)C=C[C@]4(C)[C@@]3(F)[C@@H](O)C[C@@]21C,0.571,2.49,-1.29,2.53,0.688,-0.734,2.55,-3.9,-0.462,1.22
CC(=O)OCC(=O)NCCCOc1cccc(CN2CCCCC2)c1,-1.28,1.04,-1.47,-0.989,-1.44,0.942,-4.85,-2.05,-0.427,-1.04
